Hsp90 inh – displaces geldanamycin probe from tumor Hsp90. NCI-N417 lysate Hsp90, Cy3B-geldanamycin FP displacement. inhibition, % at 30 µM. actives 0.35% (n = 64,000). AID 429;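 active = inhibition above 50%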;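 also: 0% = tracer plus lysate wells and 100% = tracer alone without lysate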
Cdc25B block – human M-phase inducer phosphatase 2 inhibition | recombinant Cdc25B, OMFP fluorescence Ex485/Em525 | inhibition, %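 (compounds tested at 10 µM final in the well)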 | actives 0.1% (n = 65,000); in the data active = inhibition above about 50%
HePTP inhibitor – blocks human HePTP tyrosine phosphatase; recombinant HePTP phosphatase activity, OD absorbance; inhibition, % at 20 µM; P35236; actives 0.64% (n = 110,000); in the data active = inhibition above about 50%;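 also: plate controls were vehicle for no effect and reference inhibitor for full effect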
TNAP act DEA – human TNAP activation, intermediate phosphate acceptor. activation factor at 20 µM. 64,000 tested, under 10 active. purified TNAP, CDP-star luminescence, 100 mM DEA, 30 min; active compounds read high; scale: 0 levamisole-inhibited, 1 vehicle-only enzyme. AID 813. P05186;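 active = activation factor of at least 2 at 20 µM, relative to controls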
PLAP activator – activates human placental alkaline phosphatase | P05187 | purified PLAP enzyme, luminescent substrate read-out; active compounds read high | activation fold at 20 µM | actives 1.2% (n = 96,000); in the data active = activation fold above about 2
Target sequence (P05187 whole entry, looked up): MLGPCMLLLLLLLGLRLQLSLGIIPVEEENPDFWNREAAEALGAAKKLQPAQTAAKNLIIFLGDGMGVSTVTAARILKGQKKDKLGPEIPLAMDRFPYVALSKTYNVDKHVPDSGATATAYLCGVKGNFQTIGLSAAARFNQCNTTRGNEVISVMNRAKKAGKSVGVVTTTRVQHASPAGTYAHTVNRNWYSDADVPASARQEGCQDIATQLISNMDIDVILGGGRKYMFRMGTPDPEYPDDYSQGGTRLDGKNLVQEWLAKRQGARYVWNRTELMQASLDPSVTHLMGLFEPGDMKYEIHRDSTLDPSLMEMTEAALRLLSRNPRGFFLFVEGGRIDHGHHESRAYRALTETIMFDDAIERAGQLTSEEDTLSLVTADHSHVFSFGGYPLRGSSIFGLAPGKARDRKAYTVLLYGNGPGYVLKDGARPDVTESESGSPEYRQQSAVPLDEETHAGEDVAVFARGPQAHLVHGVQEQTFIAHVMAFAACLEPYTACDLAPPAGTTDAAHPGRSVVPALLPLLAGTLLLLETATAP
MKP-1 inh – inhibitors of human MKP-1 phosphatase | P28562 | recombinant MKP-1, OMFP hydrolysis fluorescence | inhibition, %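 (compounds tested at a single concentration somewhere between 10 and 100 µM)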 | actives 0.15% (n = 65,000) | AID 374;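 active = inhibition above about 50%, limit read from the data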;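 also: 0% = DMSO max control wells and 100% = wells with enzyme stopped by NaOH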
* marks the source's active call; other numbers are inactive results; · = no result shown; ! = not active in a repeat. Only some compounds are listed: those with a hit (about 1.5% of all), similar ones and a draw of the others.

SMILES	Hsp90 inh	Cdc25B block	HePTP inhibitor	TNAP act DEA	PLAP activator	MKP-1 inh
COc1ccc2nc(NC(=O)CNS(=O)(=O)c3cccs3)sc2c1	·	·	·	·	2.5*	·
Cc1ccccc1C(=O)NC(=S)NCC1CCCO1 (centres undefined)	·	·	·	·	1	·
O=C1NN(c2ccc(I)cc2)C(=O)/C1=C\c1ccc(F)cc1	·	·	104*	·	·	·
O=c1c(O)c(-c2cc(O)c(O)c(O)c2)oc2cc(O)cc(O)c12	100*	·	·	·	·	·
COc1cc(NC(=O)c2ccc3c(c2)C(=O)N(c2ccccc2OC)C3=O)c(C(=O)O)cc1OC	·	·	0	·	·	·
Cc1ccc(/C=C2\CN(C)C/C(=C\c3ccc(C)cc3)C2=O)cc1	·	·	-3	·	·	·
COC(=O)C1=C(C)N(CCc2ccc(OC)c(OC)c2)C(=O)C1	·	·	96*	·	1.4	·
COc1ccc(-c2n[nH]c(C(F)(F)F)c2-c2cc3ccccc3o2)c(O)c1	·	-2	·	1.3	2*	10
COc1ccc(CNC(=O)c2cc3nc(-c4ccc([N+](=O)[O-])cc4)cc(C(F)(F)F)n3n2)cc1	·	·	-21	·	·	·
Cc1ccc(NC(=O)CC2SCCNC2=O)cc1Cl (centres undefined)	54*	-1	0	0.9	0.9	-20
N#C/C(=C\c1ccc(O)c(O)c1)C(=O)Nc1ccccc1	83*	·	·	·	·	·
Cc1nnc(SCCn2c(Br)nc3c2c(=O)n(C)c(=O)n3C)s1	-2	5	-12	0.9	1	-12
CCCOc1ncnc2sc3c(c12)CCCC3	·	·	20	·	·	·
O=C(CC(c1ccccc1)c1ccccc1)Nc1ncn[nH]1	0	-22	-4	1.4	2.9*	0
COc1ccc(C)cc1NC(=O)c1cc(OC)c(OC)c(OC)c1	·	·	-6	·	·	·
Cc1cc(C)nc(NS(=O)(=O)c2ccc(NC(=O)CSc3nc(C)cc(C)n3)cc2)n1	·	·	2	·	·	·
CC(=O)Nc1nc2n(n1)C(c1ccccc1)C=C(c1ccccc1)N2 (centres undefined)	-2	-7	-7	1	2.1*	12
O=C(OCc1cccc2ccccc12)c1ccc2c(=O)[nH]c(CN3CCOCC3)nc2c1	-1	-13	4	0.9	1.5	39
O=C(Nc1ccccc1)c1ccc(-c2ccccc2)cc1	·	·	1	·	·	·
CCOc1ccc(C(=O)Nc2ccc(-c3nc4ccccc4o3)c(O)c2)cc1[N+](=O)[O-]	·	·	104*	·	·	·
O=C(Nc1nccs1)c1sc2cc(Cl)ccc2c1Cl	·	·	·	·	1.2	·
c1ccc2c(c1)ncn2-c1ncnc2sc3c(c12)CCCC3	·	·	·	·	1	·
O=C(CC1Nc2ccccc2NC1=O)Nc1cccc(C(=O)O)c1 (centres undefined)	·	·	52*	·	·	·
COc1ccc(NC(=O)CSc2nc3ncccc3[nH]2)cc1OC	·	·	·	·	2*	·
CC(=O)CSc1nc2ccccc2s1	·	·	·	·	1	·
SMILES	Hsp90 inh	Cdc25B block	HePTP inhibitor	TNAP act DEA	PLAP activator	MKP-1 inh
O=C(NCCNc1ccc(C(F)(F)F)cc1[N+](=O)[O-])c1cc(F)c(F)cc1Cl	·	·	3	·	·	·
CCOC(=O)c1ccc(NC(=S)NC(NC(=O)Cc2ccccc2)C(Cl)(Cl)Cl)cc1 (centres undefined)	·	·	104*	·	·	·
C=CCc1cccc2cc(C(=O)Nc3ccc(Cl)c(Cl)c3)c(=O)oc12	·	·	2	·	·	·
O=C(N/N=C/C(Br)=C/c1ccccc1)c1cc(-c2ccco2)[nH]n1	·	·	102*	·	·	·
C=C(C)CNC(=S)NNC(=O)c1ccco1	·	·	·	·	2*	·
O=c1c2c(nc3cc(-c4ccc(Cl)cc4)[nH]n13)CCS2	·	·	96*	·	·	·
COc1cccc(C2/C(=C(\O)c3c(C)nc4c(C)cccn34)C(=O)C(=O)N2CCCN(C)C)c1OC (centres undefined)	0	-1	7	0.9	1.2	-8
O=C1NN(c2cccc(Cl)c2)C(=O)/C1=C\c1ccc(-c2cccc(C(=O)O)c2)o1	·	·	102*	·	·	·
c1ccc(CN2CCN(c3nc(NCc4ccco4)c4ccccc4n3)CC2)cc1	·	·	·	·	2*	·
O=C(/C=C/c1ccc(Cl)cc1Cl)Nc1nn[nH]n1	·	·	87*	·	·	·
CCN(CC)CCCNS(=O)(=O)c1ccc(Cl)cc1	·	·	0	·	·	·
COc1ccc(C(=O)Oc2ccc(/C=C3\SC(N)=NC3=O)cc2)cc1	·	·	4	·	·	·
Cc1sc(NC(=O)/C=C\C(=O)O)nc1-c1ccccc1	·	·	103*	·	·	·
Cc1ccccc1CN(c1ccc(C(=O)Nc2ccccc2C(=O)NCc2ccco2)cc1)S(C)(=O)=O	·	·	·	·	1.6	·
Cc1ccc(S(=O)(=O)NNC(=O)C(=O)NNc2ccccn2)cc1	·	·	·	·	2.4*	·
COc1ccc(Cl)cc1NC(=O)COc1ccc(Cl)cc1Br	·	·	-5	·	·	·
Cc1ccc(C2OC(=O)c3ccccc32)cc1 (centres undefined)	·	·	-6	·	·	·
CCOC(=O)c1oc2c(O)c(O)ccc2c(=O)c1-c1nncn1-c1ccccc1	61*	3	3	1	1	-3
CCOC(=O)CN1C(=O)C(Sc2n[nH]c(-c3ccccc3)n2)CCc2ccccc21 (centres undefined)	·	·	·	·	2*	·
Nc1nc(Sc2ccc(C(F)(F)F)cc2[N+](=O)[O-])n[nH]1	·	·	·	·	2*	·
O=C(Oc1ccc([N+](=O)[O-])cc1)c1ccc(Br)c(S(=O)(=O)N2CCCCC2)c1	·	·	7	·	·	·
CCOC(=O)c1c(C)n(C)c2ccc(OC)c(NC(=O)CN3CCN(C4CCCCC4)CC3)c12	·	·	·	·	2*	·
O=C(O)c1ccc2c3c(ncnc13)-c1ccccc1C2=O	90*	-1	8	0.8	1	-10
Cc1ccc(N=Nc2c(=O)[nH]n3c(C)cc(C)nc23)cc1	·	·	·	·	0.7	·
COc1ccc(N(CC(=O)Nc2cccc(C)c2)S(=O)(=O)c2c(C)n[nH]c2C)cc1	0	2	5	1	1.9	-3
SMILES	Hsp90 inh	Cdc25B block	HePTP inhibitor	TNAP act DEA	PLAP activator	MKP-1 inh
Cc1ccccc1-n1c(CSC(=N)N)nc2ccccc2c1=O	·	·	·	·	2.3*	·
CCN(CC)C(=O)c1sc(NC(=O)c2cc(OC)cc(OC)c2)c(C(=O)OC)c1C	·	·	15	·	·	·
Cc1ccc2nc(-c3ccc(N=Cc4cccc(O)c4O)cc3)sc2c1	·	·	-3	·	·	·
O=C(Cn1cnc([N+](=O)[O-])n1)NCc1ccccc1	·	·	·	·	1	·
Cc1oc(-c2ccccc2)nc1C(=O)Nc1nccs1	-6	-5	12	0.9	2*	28
O=S(=O)(c1ccc(N2CCC(c3ccc(Cl)cc3)=N2)cc1)N(CCO)CCO	·	·	·	·	2.2*	·

Screening data from PubChem.
